Screening data as filed in PubChem BioAssay.
ELG1 repair inh: inhibitors of ELG1-dependent DNA repair in HEK293T cells | HEK293T ELG1-luciferase reporter, luminescence, 16 h; DNA damage induced by 5-fluorouridine | Potency, µM (titrated, usually from 46.1 µM), inactives show at the highest dose activity change, negative = inhibition, most hits filed as inhibitors | actives 2.3% (n = 330,000); note: % is set by controls: 0 for no effect and ±100 for the full control effect; nearly all actives have a fitted effect of over 55% in size
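HEK293T cells expressing luciferase-tagged ELG1 (2,000/well) received 5-Fluorouridine plus compound or DMSO for 16 hr at 37 °C. Luciferase was read by ONE-Glo luminescence after 30 min at room temperature.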
KB-3-1 tox: kills parental KB-3-1 adenocarcinoma cells; AID 1347075; actives 1.4% (n = 400,000); KB-3-1 viability, CellTiter-Glo ATP luminescence, 72 h; Potency, µM (highest dose often 46.1 µM), actives largely listed as cytotoxic; note: % is set by controls: 0 for no effect and ±100 for the full control effect; nearly all actives have a fitted effect of over 60% in size
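72 h, 37 °C compound treatment of KB-3-1 parental cells; CellTiter-Glo added, 10 min, luminescence read. Data corrected against DMSO-only plates and normalized before curve fitting.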
KB-V1 cytotox: kills drug-selected multidrug resistant KB-V1 cells | KB-V1 MDR cells viability, CellTiter-Glo, 72 h | Potency, µM (series often up to 46.1 µM), usual class: cytotoxic | AID 1347076 | actives 3.4% (n = 400,000); note: % is set by controls: 0 for no effect and ±100 for the full control effect; nearly all actives have a fitted effect of over 60% in size
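Potencies derive from concentration-effect curves fitted to normalized luminescence (CellTiter-Glo) of KB-V1 cells treated for 72 h at 37 degrees C in phenol-red-free DMEM containing 10% FBS.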
SW480 rerep: DNA re-replication induction in SW480 cells. SW480 DNA re-replication, Hoechst DNA content imaging, 48 h. Potency, µM (highest dose often 46.1 µM), for the others: at the top dose re-replication activation, most hits filed as activators. actives 1.8% (n = 340,000). AID 624297; note: % of control where 0% means no effect; nearly all actives have a fitted effect of over 55% in size
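Readout is total intensity of Hoechst-stained nuclei, excited at 405 nm and collected at 500-530 nm. Compound treatment lasted 48 hr at 37 C in 5% CO2 before staining.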
MCF10A rereplic: inducers of DNA re-replication in MCF 10A breast cells. actives 2.9% (n = 350,000). MCF 10A DNA re-replication, Hoechst nuclear intensity, 48 h. Potency, µM (titrated, usually from 46.1 µM), for the others: top-dose activity, positive = re-replication, hits mostly activators. AID 624296; note: % of control where 0% means no effect; nearly all actives have a fitted effect of over 50% in size
An asterisk follows results filed as active; i = inactive; u = inconclusive; x = no result given. The list is not random: actives were taken first. Their share in the collection is about 8.1%. Calls come from the whole dose curve; as a rule, active = well fitted curve in the direction sought with a large enough effect; inconclusive = small, poorly fitted or top-dose-only effect, or another doubt; inactive = no such curve, though single readings can be large; an effect the other way counts as inactive or inconclusive. Potency is the fitted concentration of half-maximal effect.

SMILES	ELG1 repair inh	KB-3-1 tox	KB-V1 cytotox	SW480 rerep	MCF10A rereplic
CC(C)CC(C(=O)OCC(=O)N1CCN(c2ccccc2)CC1)N1C(=O)c2ccccc2C1=O (configuration not stated)	x	i	16µM*	-2%	1%
CCc1noc(C)c1C(=O)N1CCN(S(=O)(=O)c2c(C)c(C)cc(C)c2C)CC1	-15%	i	10µM*	5%	6%
Cc1ccc(C(=O)OC(C)C(=O)NC2CCCCC2C)s1 (configuration not stated)	-1%	i	21µM*	-5%	6%
CCOc1ccc(CNC(=O)Cn2ccc3cc(S(=O)(=O)N4CCCCC4)ccc32)cc1	x	i	i	x	x
COc1cccc(-c2cc(C(F)(F)F)nc(N3CCN(c4ccccc4)CC3)n2)c1	1%	u	16µM*	-2%	u
CCCCn1c(SCC(=O)Nc2ccccc2C(F)(F)F)nc2ccsc2c1=O	u	i	2.6µM*	1%	10%
Cc1c(F)cccc1NS(=O)(=O)c1ccc(N2CCCC2=O)cc1	x	i	u	-5%	11%
CCNC(=S)N(CCc1ccccc1C)Cc1cc2cc(OC)c(OC)cc2[nH]c1=O	9.2µM*	i	i	-6%	-6%
O=C(NC1CCN(S(=O)(=O)c2ccc(F)cc2)CC1)c1cccc(F)c1	u	i	i	-22%	u
CCn1c(CN2CCCCC2)nc2cc(S(=O)(=O)N3CCCCC3)ccc21	-2%	i	i	14%	u
CC(=O)Nc1ccc(C(=O)OCC(=O)c2cccc([N+](=O)[O-])c2)cc1	7%	i	i	-6%	-5%
C=CCn1c(-c2sc3nc(C)cc(C)c3c2N)n[nH]c1=S	u	i	i	26%	9.2µM*
Cc1ccc2oc(-c3ccc(Cl)c(NC(=O)c4ccc(OC(C)C)cc4)c3)nc2c1	x	i	i	x	x
O=C(NC1CCCc2ccccc21)C1CCN(c2c3c(nc4ncnn24)CCC3)CC1 (configuration not stated)	-22%	i	21µM*	5%	-5%
Cc1cc(NC(=O)CSc2nnc(-c3ccccc3)c(-c3ccccc3)n2)no1	u	7.3µM*	5.2µM*	3.7µM*	12µM*
O=c1[nH]c(NCCO)c(N=Cc2ccccc2)c(=O)[nH]1	x	i	i	2.3µM*	u
CC(C)(C)c1ccc(C(=O)NCC(=O)OCC(=O)N2CCCC2)cc1	15%	i	u	2%	5%
CC1(C)Cc2nc3sc4c(=O)[nH]cnc4c3cc2CS1	u	i	i	-1%	10%
Cc1ccc(-c2csc(N(CC3CCCO3)C(=O)c3ccco3)n2)cc1 (configuration not stated)	u	u	u	u	21µM*
COc1ccc(NC(=O)C2Cc3c(-c4cccc(C(N)=O)c4)ccnc3O2)cn1 (configuration not stated)	x	u	i	x	x
O=C(CCNC(=O)N1CC(=O)Nc2ccccc21)NCc1ccc(Cl)cc1	x	i	i	x	x
Cc1cc(C)c(O)c(-c2cc(C(=O)Nc3ccc(S(=O)(=O)N4CCOCC4)cc3)[nH]n2)c1	21µM*	u	u	u	u
Cc1ccccc1CS(=O)(=O)c1ncc(Cl)c(C(=O)Nc2ccc(F)cc2)n1	u	i	i	-4%	u
CCOC(=O)C1CCCN(S(=O)(=O)Cc2ccccc2)C1 (configuration not stated)	-1%	i	i	-2%	0%
Cc1cc(C(=O)N(C)Cc2ccc(Br)cc2)no1	-4%	i	i	2%	-5%
Cc1cc(C)n2nc(SCCC(=O)NCCc3ccccc3)nc2n1	0%	i	15µM*	-3%	10%
CN(CC(=O)Nc1ccccc1C(F)(F)F)C(=O)c1ccc2c(=O)n3c(nc2c1)CCC3	11%	i	i	-5%	6%
O=c1cc(N2CCCCC2)c(-c2ccccc2)nn1Cc1ccc(Cl)cc1Cl	-9%	i	i	18%	15µM*
CC(C)=NOCc1ccc(-c2cn([C@@H]3COC[C@H]3O)nn2)cc1	u	x	x	-1%	1%
